Source: PubChem
CYP2C19 activ – increases human CYP2C19 enzyme activity | activation factor at 5 µM | P33261 | 96,000 tested, under 10 active | recombinant CYP2C19, luciferin-H EGE luminescence; active compounds read high; 0 = fully inhibited enzyme, 1 = untreated enzyme;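 active means activation factor of at least 2 at 5 µM in the primary screen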;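 further: 0 = wells with 2.5 mM tranylcypromine and 1 = vehicle-only wells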
CYP2C9 inhib – inhibitors of human CYP2C9; CYP2C9 Supersomes, luciferin-H conversion, luminescence; inhibition, % at 5 µM; actives 20% (n = 96,000); AID 777;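 active means blocking of liver enzyme CYP2C9 beyond about 50% at 5 µM, limit read from the data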
Target sequence (P11712 whole entry, looked up): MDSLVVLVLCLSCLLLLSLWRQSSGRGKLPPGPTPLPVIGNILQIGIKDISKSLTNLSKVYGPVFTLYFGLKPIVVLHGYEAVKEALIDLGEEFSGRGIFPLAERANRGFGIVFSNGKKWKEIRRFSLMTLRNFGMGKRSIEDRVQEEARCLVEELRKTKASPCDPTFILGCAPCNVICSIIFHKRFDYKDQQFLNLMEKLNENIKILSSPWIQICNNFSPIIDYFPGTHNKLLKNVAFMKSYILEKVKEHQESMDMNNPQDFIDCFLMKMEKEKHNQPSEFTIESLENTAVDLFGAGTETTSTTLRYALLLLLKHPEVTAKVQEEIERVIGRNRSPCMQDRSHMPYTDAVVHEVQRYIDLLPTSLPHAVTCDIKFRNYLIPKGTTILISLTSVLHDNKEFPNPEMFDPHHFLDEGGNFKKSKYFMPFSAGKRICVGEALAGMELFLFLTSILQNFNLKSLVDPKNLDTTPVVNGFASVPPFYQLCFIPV
CYP2C19 inhib – inhibitors of human CYP2C19 | P33261 | CYP2C19 Supersomes, luciferin-H EGE luminescence, 30 min | inhibition, % at 5 µM | actives 21% (n = 96,000) | AID 778;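 active means CYP2C19 inhibition above a set limit at 5 µM in the primary screen, cut at about 50% in these data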;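 further: plate controls were negative control wells for no effect and 2.5 mM tranylcypromine positive control for full effect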
CYP2C9 act – increases human cytochrome P450 2C9 activity; activation factor at 5 µM; AID 1024; recombinant CYP2C9, luciferin-H conversion, luminescence; active compounds read high; factor 1 = untreated enzyme, 0 = blocked; actives 1.4% (n = 96,000); P11712;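 active means activation factor of 2 or more for CYP2C9 at a 5 µM dose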;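 further: 0 = sulfaphenazole-blocked wells and 1 = vehicle-only wells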
Cav32 inh – human Cav3.2 channel inhibition, primary screen | Cav3.2-expressing cells, Fluo-4 calcium fluorescence FDSS; active compounds read low | actives 4% (n = 100,000) | O95180 | B-score at 10 µM;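 active means single-dose well whose peak fluorescence ratio is a statistical outlier from its plate by either plate-standardised score or position-corrected B-score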
Active calls of the source: *. Shown are actives, neighbours in structure and some others; about 27% of the full set was active somewhere.

Results for Cc1ccc(S(=O)(=O)/N=C2/C=C(C3C(=O)CC(C)(C)CC3=O)C(=O)c3ccccc32)cc1 ?
CYP2C19 activ: 1; CYP2C9 inhib: 62.3*; CYP2C19 inhib: 0.4; CYP2C9 act: 0.4; Cav32 inh: 1.23

Results for CN1CCc2c(sc3nc(SCC(=O)N4CCOCC4)nc(N)c23)C1 ?
CYP2C19 activ: 0.9; CYP2C9 inhib: 17.9; CYP2C19 inhib: 7.4; CYP2C9 act: 0.8; Cav32 inh: 0.729

What do the screens show for `Cc1c(NC(=O)c2cc(=O)[nH]c(=O)[nH]2)c(=O)n(-c2ccccc2)n1C`?
CYP2C19 activ: 1.1; CYP2C9 inhib: -17.6; CYP2C19 inhib: -9.7; CYP2C9 act: 1.2; Cav32 inh: 0.0566

Results for COC(=O)c1ccc(NC(=O)c2ccccc2N(C)S(=O)(=O)c2ccccc2)cc1 ?
CYP2C19 activ: 0.9; CYP2C9 inhib: 14.6; CYP2C19 inhib: 5.5; CYP2C9 act: 0.9

How did CO/N=C(/CS(=O)(=O)Cc1ccccc1Cl)c1ccc(Cl)cc1Cl do in these assays?
CYP2C19 activ: 0.5; CYP2C9 inhib: 3.6; CYP2C19 inhib: 52.4*; CYP2C9 act: 1; Cav32 inh: -0.987

What do the screens show for `Nc1c(-c2ccccc2)cnn1C1CCS(=O)(=O)C1` (stereo not drawn)?
CYP2C19 activ: 1; CYP2C9 inhib: -1.1; CYP2C19 inhib: 3.6; CYP2C9 act: 1; Cav32 inh: 0.205

Results for O=c1[nH]c(=O)n(C2CCCCCC2)c(O)c1C=NCc1ccc(F)cc1 ?
CYP2C19 activ: 1; CYP2C9 inhib: -6.3; CYP2C19 inhib: 0.1; CYP2C9 act: 1.1; Cav32 inh: -6.67*

Results for Cc1ccc(S(=O)(=O)Nc2ccc(N3CCOCC3)cc2)cc1 ?
CYP2C19 activ: 0; CYP2C9 inhib: 94.4*; CYP2C19 inhib: 96.4*; CYP2C9 act: 0.1; Cav32 inh: -0.226

Results for CCOC(=O)C(CC)/C(C)=N/NC(=O)c1ccc([N+](=O)[O-])cc1 (stereo not drawn) ?
CYP2C19 activ: 0.7; CYP2C9 inhib: -0.9; CYP2C19 inhib: 26.1; CYP2C9 act: 1; Cav32 inh: 0.679

How did Cc1ccc(C(CC(=O)NCc2ccco2)c2ccccc2)c(O)c1 (stereo not drawn) do in these assays?
CYP2C19 activ: 0.4; CYP2C9 inhib: 45.5; CYP2C19 inhib: 60.8*; CYP2C9 act: 0.5; Cav32 inh: -2.42

What do the screens show for `CCc1ccc(N(CC(=O)O)S(=O)(=O)c2c(C)noc2C)cc1`?
CYP2C19 activ: 1; CYP2C9 inhib: 25.3; CYP2C19 inhib: -1.8; CYP2C9 act: 0.7; Cav32 inh: -1.92

How did O=C(NCc1ccccn1)c1coc(=O)c(Br)c1 do in these assays?
CYP2C19 activ: 0.9; CYP2C9 inhib: 20.0; CYP2C19 inhib: 14.1; CYP2C9 act: 0.8; Cav32 inh: 1.13

How did O=C(CNS(=O)(=O)c1ccccc1)Nc1ccc(C(F)(F)F)cc1 do in these assays?
CYP2C19 activ: 0.5; CYP2C9 inhib: 29.9; CYP2C19 inhib: 50.6*; CYP2C9 act: 0.7; Cav32 inh: -1.29

What do the screens show for `COc1ccc(Cl)cc1Nc1nc(-c2sc(NC(=O)c3ccccc3)nc2C)cs1`?
CYP2C19 activ: 0.6; CYP2C9 inhib: 67.7*; CYP2C19 inhib: 36.7; CYP2C9 act: 0.3; Cav32 inh: 0.532

How did Cc1ccc(C2CC(C(F)(F)F)n3ncc(C(=O)NCc4ccco4)c3N2)cc1 (stereo not drawn) do in these assays?
CYP2C19 activ: 0.7; CYP2C9 inhib: 25.4; CYP2C19 inhib: 25.8; CYP2C9 act: 0.7; Cav32 inh: -5.76*

Results for COc1ccc(C(=O)/C=C/Nc2cc(C)on2)cc1 ?
CYP2C19 activ: 0.4; CYP2C9 inhib: 35.7; CYP2C19 inhib: 57.5*; CYP2C9 act: 0.6; Cav32 inh: 1.48

What do the screens show for `CCn1cc(SCC(=O)NCc2ccc3c(c2)OCO3)c2ccccc21`?
CYP2C19 activ: 0; CYP2C9 inhib: 23.3; CYP2C19 inhib: 96.7*; CYP2C9 act: 0.8; Cav32 inh: -3.89*

Results for Cc1cc(=O)[nH]c2n[nH]c(-c3ccccc3)c12 ?
CYP2C19 activ: 0.2; CYP2C9 inhib: -14.7; CYP2C19 inhib: 78.2*; CYP2C9 act: 1.1; Cav32 inh: 0.356

What do the screens show for `CCOP(=O)(c1c(F)c(F)c(F)c(F)c1F)C1(O)CCCCC1` (stereo not drawn)?
CYP2C19 activ: 1; CYP2C9 inhib: -14.3; CYP2C19 inhib: -4.6; CYP2C9 act: 1.1; Cav32 inh: 2.67

How did CC(C)C(C(=O)Nc1ccc(N2CCOCC2)cc1)N1C(=O)c2ccccc2C1=O (stereo not drawn) do in these assays?
CYP2C19 activ: 0.8; CYP2C9 inhib: 15.9; CYP2C19 inhib: 22.8; CYP2C9 act: 0.8; Cav32 inh: -0.0194

What do the screens show for `Cc1ccc(S(=O)(=O)NC2=C(N3CCN(Cc4ccccc4)CC3)C(=O)c3ccccc3C2=O)cc1`?
CYP2C19 activ: 1.1; CYP2C9 inhib: 63.1*; CYP2C19 inhib: -5.3; CYP2C9 act: 0.4

How did Cc1ccc(C(C(=O)NC2CCCCC2)N(Cc2ccco2)C(=O)Cc2c[nH]c3ccccc23)o1 (stereo not drawn) do in these assays?
CYP2C19 activ: 0.5; CYP2C9 inhib: 45.8; CYP2C19 inhib: 53.6*; CYP2C9 act: 0.5; Cav32 inh: -10*

How did COc1cccc(NC(=O)Cc2ccccc2)c1 do in these assays?
CYP2C19 activ: 0.1; CYP2C9 inhib: 31.1; CYP2C19 inhib: 94.0*; CYP2C9 act: 0.7; Cav32 inh: 0.173

What do the screens show for `N#Cc1cn(CC(=O)N2CCc3ccccc3C2)c2ccccc12`?
Cav32 inh: -0.796

How did CC(C)(C)n1nnnc1C(c1cccnc1)N(Cc1ccccc1)Cc1ccco1 (stereo not drawn) do in these assays?
CYP2C19 activ: 0.6; CYP2C9 inhib: 72.9*; CYP2C19 inhib: 43.9; CYP2C9 act: 0.3

How did Cc1cc(C)cc(NC2=CC(=O)CC(c3ccco3)C2)c1 (stereo not drawn) do in these assays?
CYP2C19 activ: 1; CYP2C9 inhib: -21.5; CYP2C19 inhib: -0.9; CYP2C9 act: 1.2; Cav32 inh: -0.879

What do the screens show for `CCn1c(SCC(=O)N2CCN(c3cccc(Cl)c3)CC2)nc2ccccc2c1=O`?
Cav32 inh: -2.66

Results for CCOC(=O)C(C)On1c(-c2cccc(Cl)c2)nc2ccc([N+](=O)[O-])cc21 (stereo not drawn) ?
CYP2C19 activ: 0.1; CYP2C9 inhib: 88.8*; CYP2C19 inhib: 88.2*; CYP2C9 act: 0.1; Cav32 inh: -4.62

How did CC(C)CCn1c(SCCc2ccccc2)nc2c1c(=O)[nH]c(=O)n2C do in these assays?
CYP2C19 activ: 0.5; CYP2C9 inhib: 92.8*; CYP2C19 inhib: 50.4*; CYP2C9 act: 0.1

How did COCCCn1c(Cc2csc(Nc3ccc(F)cc3)n2)nnc1SCC(N)=O do in these assays?
CYP2C19 activ: 1; CYP2C9 inhib: 21.2; CYP2C19 inhib: 1.0; CYP2C9 act: 0.8; Cav32 inh: -2.49

What do the screens show for `Cc1cc2c(C)cc(=O)oc2c2c1NCCC2`?
CYP2C19 activ: 0.8; CYP2C9 inhib: -210.0; CYP2C19 inhib: 16.0; CYP2C9 act: 3.1*; Cav32 inh: 0.386

How did CCOC(=O)N1CCC(NC(=O)C(NC(=O)C2CCCCC2)C(C)C)CC1 (stereo not drawn) do in these assays?
CYP2C19 activ: 1; CYP2C9 inhib: -9.4; CYP2C19 inhib: -3.1; CYP2C9 act: 1.1

Results for Oc1cccc2cc3cccc(O)c3c(O)c12 ?
Cav32 inh: -0.382

What do the screens show for `CCCN(CCC)C(=O)c1ccc2c(c1)N(Cc1ccccc1)C(=O)CS2=O` (stereo not drawn)?
CYP2C19 activ: 1.1; CYP2C9 inhib: 86.1*; CYP2C19 inhib: -7.2; CYP2C9 act: 0.1; Cav32 inh: 0.066

How did CCCCOC(=O)c1cc(C)nc2ccc(Br)cc12 do in these assays?
CYP2C19 activ: 1; CYP2C9 inhib: 0.2; CYP2C19 inhib: 0.5; CYP2C9 act: 1; Cav32 inh: 0.398
